# In PubChem BioAssay (NCATS):
# Values joined by “and” are separate entries in the source; they are usually repeats but may differ in a detail not shown here. Equal values may be shown once. Unmarked numbers belong to inactive results. Records with an inconclusive call do not appear. Where a call stands in place of a potency, no number is given. Active and inactive are the calls of the source. Unless noted, calls come from the whole dose curve; as a rule, active = well fitted curve in the direction sought with a large enough effect; inconclusive = small, poorly fitted or top-dose-only effect, or another doubt; inactive = no such curve, though single readings can be large; an effect the other way counts as inactive or inconclusive.
# Tests used:
# [1] = Cell Viability - Hek293 (AID 427;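 active = compounds whose dose-response curve shows a full or clear partial loss of cell viability, called from curve shape rather than a numeric limit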;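 note: potency is the fitted concentration of half-maximal effect; cells exposed to compound for 40 hours at 37 °C before reading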); details: qHTS
# Summary of the method: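 qHTS, human embryonic kidney (adenovirus-transformed) cells; 40 hr cpd, 37 °C; CellTiter-Glo ATP luminescence. Norm: DMSO = 0, 100 uM tamoxifen = 100% inhibition. Hill-fit AC50.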
# [2] = Cell Viability - N2a (AID 540); details: N2a mouse neuroblastoma cell viability; at 92.2 µM (top of the series);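 note: cells exposed to compound for 40 h at 37 °C; nearly all actives have a fitted effect of over 45% in size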
# Summary of the method: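 First, 1500 N2a cells per well incubate 5 hr at 37 °C; next, compounds are added and incubated 40 hr at 37 °C; finally CellTiter-Glo is added and luminescence read after 20 min, with AC50 derived by Hill modeling.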
# [3] = Cellular Toxicity (caspase-3) Hek293 (AID 664); details: HEK293 caspase-3 activation, DMSO = 0%, 100 µM tamoxifen = 100%; series mostly up to 92.2 µM;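 note: cells exposed to compound for 16 h at 37 °C before readout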
# Summary of the method: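 Activation of caspase-3/7 is measured as increased luminescence from cleaved peptide-aminoluciferin substrate in HEK293 cells treated 16 hours at 37 °C. AC50 values come from Hill-equation fits of concentration-response data.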
# [4] = Cell Viability - LYMP2-001 (AID 921); details: LYMP2-001 lymphoblastoid cell viability; series mostly up to 92.2 µM;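 note: cells exposed to compound for 24 h at 37 °C; nearly all actives have a fitted effect of over 70% in size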; note: potency is the fitted concentration of half-maximal effect
# Summary of the method: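 Steps: seed 2500 lymphoblastoid cells/well; 5 hr, 37 C; add compound; 24 hr, 37 C; CellTiter-Glo reagent, 30 min room temperature; read luminescence. Concentration-response modeled by Hill equation for AC50.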
# [5] = MultiTox-Fluor Cytotoxicity Assay - LYMP1-003 - Live Cells (AID 962); details: LYMP1-003 lymphoblastoid cells, MultiTox-Fluor live-cell protease fluorescence; series mostly up to 92.2 µM;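 note: cells exposed to compound for 16 hours at 37 °C; cytotoxic hits lower the live-cell protease signal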
# Summary of the method: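 Cells plated at 2500 per well and incubated 5 hr; compounds added and incubated 16 hr at 37 C; MultiTox-Fluor reagent added for 60 min at room temperature; fluorescence of liberated AFC measured at 405/510 nm.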
# [6] = Cell Viability - LYMP1-003 - Assay at 40 hr (AID 964); details: LYMP1-003 lymphoblastoid viability; series mostly up to 92.2 µM; note: nearly all actives have a fitted effect of over 60% in size
# Summary of the method: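 This qHTS cytotoxicity screen treats human lymphoblastoid cells (LYMP1-003) with compounds for 40 hr and quantifies cellular ATP via luciferase luminescence.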
# [7] = Cell Viability - LYMP2-005 (AID 967); details: LYMP2-005 lymphoblastoid cell viability; series mostly up to 92.2 µM;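 note: cells exposed to compound for 24 h at 37 °C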; note: potency is the fitted concentration of half-maximal effect
# Summary of the method: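 Acute cytotoxicity is scored as a concentration-dependent drop in intracellular ATP in human lymphoblastoid LYMP2-005 cells after 24 h compound treatment. ATP is quantified by luciferase luminescence, and AC50 is derived by Hill-equation modelling.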
# [8] = Cell Viability - LYMP2-011 (AID 969); details: LYMP2-011 lymphoblastoid cells viability; series mostly up to 92.2 µM;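 note: cells exposed to compound for 24 hours; nearly all actives have a fitted effect of over 60% in size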
# Summary of the method: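 Acute toxicity is scored as a concentration-dependent drop in intracellular ATP of a human lymphoblastoid line after 24 hr treatment. Values are AC50s modeled with the Hill equation.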
# [9] = Cell Viability - LYMP2-017 (AID 972); details: LYMP2-017 lymphoblastoid cell viability; series mostly up to 92.2 µM;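 note: cells exposed to compound for 24 hours at 37 °C; nearly all actives have a fitted effect of over 55% in size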; note: potency is the fitted concentration of half-maximal effect
# Summary of the method: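 Steps: plate 2500 lymphoblastoid cells per well; incubate 5 hr at 37 C; add compound across a concentration series and incubate 24 hr at 37 C; add CellTiter-Glo and read luminescence after 30 min at room temperature; fit Hill curves for AC50.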
# [10] = Cell Viability - LYMP2-019 (AID 973); details: LYMP2-019 lymphoblastoid cell line viability; series mostly up to 92.2 µM;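 note: cells exposed to compound for 24 h at 37 °C; nearly all actives have a fitted effect of over 55% in size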
# Summary of the method: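 Cells plated at 2500/well and allowed 5 hr at 37 C before compound addition. After 24 hr incubation, CellTiter-Glo reagent was added, plates sat 30 min at room temperature, and luminescence was recorded.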
# [11] = Cell Viability - LYMP2-023 (AID 975); details: LYMP2-023 lymphoblastoid cell viability; series mostly up to 92.2 µM;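 note: cellular ATP measured by luciferase luminescence as viability proxy; cells exposed to compound for 24 hours at 37 °C; nearly all actives have a fitted effect of over 55% in size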
# Summary of the method: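 Concentration-dependent drop in intracellular ATP measures acute cytotoxicity in a human lymphoblastoid line treated for 24 hours in complete culture medium. AC50 values are taken from Hill-equation fits of qHTS data.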
# [12] = Cell Viability - LYMP2-010 (AID 981); details: LYMP2-010 lymphoblastoid cell viability, qHTS; series mostly up to 92.2 µM;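 note: cells exposed to compound for 24 hours at 37 °C; nearly all actives have a fitted effect of over 55% in size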; note: potency is the fitted concentration of half-maximal effect
# Summary of the method: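 Acute toxicity is scored as a concentration-dependent loss of cellular ATP in human lymphoblastoid cells after 24 hr compound exposure in complete medium. Tetraoctylammonium bromide is the positive control.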
# [13] = Cell Viability - LYMP2-016 (AID 984); details: LYMP2-016 lymphoblastoid cell viability, qHTS; series mostly up to 92.2 µM
# Summary of the method: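 Cells were seeded at 2500 per well and rested 5 hr before a 24 hr compound exposure at 37 C. Viability was then gauged as cellular ATP by luciferase luminescence, with AC50 values fitted to the Hill equation.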
# [14] = Cell Viability - LYMP2-018 (AID 985); details: LYMP2-018 lymphoblastoid cells, viability (qHTS); series mostly up to 92.2 µM; note: nearly all actives have a fitted effect of over 50% in size
# Summary of the method: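 Acute cytotoxicity is scored as a concentration-dependent drop in intracellular ATP after 24 hr exposure of the lymphoblastoid line in complete culture medium, measured by luciferase luminescence. Potency is expressed as AC50 from Hill modelling.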
# [15] = Cell Viability - LYMP2-020 (AID 986); details: series mostly up to 92.2 µM
# Summary of the method: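 Acute cytotoxicity in a human lymphoblastoid line is scored as a concentration-dependent fall in cellular ATP after 24 hr at 37 C in complete medium. The positive control is tetraoctylammonium bromide, and potency is given as Hill-fit AC50.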
# [16] = Cell Viability - LYMP2-022 (AID 987); details: LYMP2-022 lymphoblastoid cell viability; series mostly up to 92.2 µM; note: nearly all actives have a fitted effect of over 55% in size; note: potency is the fitted concentration of half-maximal effect
# Summary of the method: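 Acute toxicity in a human lymphoblastoid line is scored as decreased intracellular ATP after 24 hr compound treatment at 37 C. ATP is measured by CellTiter-Glo luminescence; curves are fitted with the Hill equation to give AC50.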
# [17] = Cell Viability - LYMP2-026 (AID 989); details: LYMP2-026 lymphoblastoid cell viability, qHTS; series mostly up to 92.2 µM;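 note: cells exposed to compound for 24 h at 37 °C; nearly all actives have a fitted effect of over 50% in size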
# Summary of the method: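 Concentration-dependent loss of intracellular ATP in human lymphoblastoid cells after 24 hr at 37 C, quantified by luciferase luminescence. AC50 derived from standard Hill equation.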
# [18] = Cell Viability - LYMP1-002 - Assay at 40 hr (AID 994); details: LYMP1-002 lymphoblastoid cell viability; series mostly up to 92.2 µM; note: nearly all actives have a fitted effect of over 60% in size
# Summary of the method: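 Viability in the human lymphoblastoid line was measured as intracellular ATP via CellTiter-Glo after 40 hr compound exposure. Tetraoctylammonium bromide served as positive control.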
# [19] = target: Thyroid hormone receptor beta (Homo sapiens) (UniProt P10828); test: qHTS assay for small molecule antagonists of thyroid hormone receptor beta signaling (AID 588547; active = well fitted inhibition curve with a large enough effect in the signal ratio, with a control signal flat, not every such curve was filed as active; the % refers to the signal ratio;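 note: cells stimulated with 0.4 nM T3 agonist during compound exposure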); details: TR-UAS-bla HEK293, beta-lactamase ratio, antagonist mode, 18 h
# Thyroid hormone receptor beta (Homo sapiens), sequence (P10828 whole entry, looked up): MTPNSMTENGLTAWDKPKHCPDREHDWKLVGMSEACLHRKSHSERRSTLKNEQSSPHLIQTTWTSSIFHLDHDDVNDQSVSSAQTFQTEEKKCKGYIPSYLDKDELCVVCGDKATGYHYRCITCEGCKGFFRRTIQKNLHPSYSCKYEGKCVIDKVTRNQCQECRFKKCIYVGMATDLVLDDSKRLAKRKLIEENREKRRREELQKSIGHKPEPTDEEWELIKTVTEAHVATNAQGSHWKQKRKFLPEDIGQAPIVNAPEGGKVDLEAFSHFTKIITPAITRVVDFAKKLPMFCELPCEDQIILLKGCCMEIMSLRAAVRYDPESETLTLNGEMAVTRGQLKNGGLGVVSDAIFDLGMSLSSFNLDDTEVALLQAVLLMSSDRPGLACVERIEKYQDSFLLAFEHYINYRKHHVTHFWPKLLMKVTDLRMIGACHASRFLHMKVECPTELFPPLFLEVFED
# Summary of the method: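 TR-UAS-bla GripTite HEK293 cells in 2% charcoal/dextran FBS medium; compounds 0.59 nM to 92 uM with T3 at 0.4nM final, 18 h at 37 C. Beta-lactamase read by CCF4 fluorescence (460/530 nm); Hill fits gave IC50 and efficacy.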
# [20] = qHTS assay for small molecule disruptors of the mitochondrial membrane potential - 5 hr assay (AID 651755; calls by dose curve; note: nearly all actives have a fitted effect of over 40% in size); details: JC-1-type ratio dye; series mostly up to 92.2 µM
# Summary of the method: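 HepG2 cells (2,000/well), attached overnight, exposed to compound 5 hr at 37C, then Mito-MPS dye 30 min. Fluorescence read for monomers (490/535 nm) and aggregates (540/590 nm).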
SMILES,Potency [1] [µM],"activity change, negative = cytotoxicity [2]",outcome [3],Potency [4],Potency [5],Potency [6],Potency [7],Potency [8],Potency [9],Potency [10],Potency [11],Potency [12],Potency [13],Potency [14],Potency [15],Potency [16],Potency [17],Potency [18],activity change % (negative = inhibition) [19],Potency [20]
Clc1nc(Cl)nc(Nc2ccccc2Cl)n1,> 92,9.08%,inactive,inactive,inactive,inactive,inactive,inactive,inactive,inactive,inactive,inactive,inactive,inactive,inactive,inactive,inactive,inactive,11.4%,inactive
ClC(Cl)=C(Cl)C(Cl)=C(Cl)Cl,> 92,-4.4%,inactive,–,inactive,inactive,inactive,inactive,–,inactive,inactive,–,–,inactive,–,–,inactive,inactive,-2.4%,inactive
c1ccc(OP(Oc2ccccc2)Oc2ccccc2)cc1,> 92,6.82%,inactive,inactive,inactive,inactive,inactive,inactive,inactive,inactive,inactive,inactive,inactive,inactive,inactive,inactive,inactive,inactive,5.76%,inactive
CC(C)(OO)c1ccccc1,> 92,3.56%,inactive,39.8 µM (active),inactive,inactive,39.8 µM (active),–,50.1 µM (active),–,–,25.1 µM (active),inactive,–,inactive,39.8 µM (active),inactive,inactive,14.1% and -10.7%,inactive
CCOP(=S)(OCC)Oc1ccc([N+](=O)[O-])cc1,> 92,–,inactive,inactive,inactive,inactive,inactive,inactive,inactive,inactive,inactive,inactive,inactive,inactive,inactive,inactive,inactive,inactive,9.15% and -8.55%,inactive
NC(=S)Nc1ccccc1,> 92,-0.295% and -0.273%,inactive,inactive,inactive,inactive,inactive,inactive,inactive,inactive,inactive,inactive,inactive,inactive,inactive,inactive,inactive,inactive,-7.36% and -1.01% and 3.6%,inactive
[O-][Br+2]([O-])O,> 92,-3.27% and 7.55%,inactive,inactive,–,inactive,inactive,inactive,inactive,inactive,inactive,inactive,inactive,inactive,inactive,inactive,inactive,inactive,6.91% and -5.45%,inactive
C=CC(N)=O,> 92,1.31% and 7.69%,inactive,inactive,inactive,inactive,inactive,inactive,inactive,inactive,inactive,inactive,inactive,inactive,inactive,inactive,inactive,inactive,–,inactive
Brc1ccc(Oc2cc(Br)c(Br)cc2Br)c(Br)c1,–,-86.7% (active) and -80.4% (active),inactive,inactive,inactive,inactive,inactive,inactive,inactive,inactive,inactive,inactive,inactive,inactive,inactive,inactive,inactive,inactive,8.45% and -8.42%,–
Cc1ccc(O)c(C)c1,> 92,1.99%,inactive,inactive,inactive,–,inactive,inactive,inactive,inactive,inactive,–,inactive,inactive,inactive,inactive,inactive,inactive,2.23% and -13.2% and -16.1%,inactive
CC(O)CCl (stereo not drawn),> 92,5.86%,inactive,inactive,inactive,inactive,inactive,inactive,inactive,inactive,inactive,inactive,inactive,inactive,inactive,inactive,inactive,inactive,-4.17%,inactive
Clc1cccc(C(Cl)(Cl)Cl)n1,> 92,-3.54%,inactive,inactive,inactive,inactive,inactive,inactive,inactive,inactive,inactive,inactive,inactive,inactive,inactive,inactive,inactive,inactive,-14.1% and -4.27%,inactive
C[N+](C)(C)Cc1ccccc1,> 92,-22%,inactive,inactive,inactive,inactive,inactive,inactive,inactive,inactive,inactive,inactive,inactive,inactive,inactive,inactive,inactive,inactive,-5.57% and -5.51%,inactive
